As a reminder, the AC50 is the concentration at which the activity in the assay is half-maximal.

Records with an inconclusive call do not appear. Active and inactive are the calls of the source. How the source made its calls: active means hit-call score of the fitted dose curve at least 0.9, where 1 is the maximum; inconclusive means response in the unintended direction; inactive means score below 0.9.

Sequence of human Protein Tyrosine Phosphatase Non-receptor Type 6 (PTPN6), PTPN6 (gene 5777) (P29350 whole entry, looked up): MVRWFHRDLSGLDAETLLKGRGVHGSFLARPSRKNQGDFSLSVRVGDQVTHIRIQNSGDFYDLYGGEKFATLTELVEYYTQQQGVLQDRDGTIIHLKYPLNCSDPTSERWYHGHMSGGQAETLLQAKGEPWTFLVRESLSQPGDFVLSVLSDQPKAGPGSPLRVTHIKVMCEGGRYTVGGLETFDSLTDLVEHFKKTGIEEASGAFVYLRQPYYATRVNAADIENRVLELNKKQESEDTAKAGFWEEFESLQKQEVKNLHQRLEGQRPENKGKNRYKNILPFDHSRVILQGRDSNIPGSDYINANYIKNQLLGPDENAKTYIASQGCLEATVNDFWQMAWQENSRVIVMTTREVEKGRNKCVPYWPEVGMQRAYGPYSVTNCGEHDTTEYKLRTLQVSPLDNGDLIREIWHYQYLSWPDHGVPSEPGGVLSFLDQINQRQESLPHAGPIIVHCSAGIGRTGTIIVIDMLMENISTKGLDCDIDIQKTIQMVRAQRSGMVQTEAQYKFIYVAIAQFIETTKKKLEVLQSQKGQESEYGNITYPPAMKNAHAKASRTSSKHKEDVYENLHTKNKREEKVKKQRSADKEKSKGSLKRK
Sequence of human Sirtuin 1 (SIRT1), SIRT1 (gene 23411) (Q96EB6 whole entry, looked up): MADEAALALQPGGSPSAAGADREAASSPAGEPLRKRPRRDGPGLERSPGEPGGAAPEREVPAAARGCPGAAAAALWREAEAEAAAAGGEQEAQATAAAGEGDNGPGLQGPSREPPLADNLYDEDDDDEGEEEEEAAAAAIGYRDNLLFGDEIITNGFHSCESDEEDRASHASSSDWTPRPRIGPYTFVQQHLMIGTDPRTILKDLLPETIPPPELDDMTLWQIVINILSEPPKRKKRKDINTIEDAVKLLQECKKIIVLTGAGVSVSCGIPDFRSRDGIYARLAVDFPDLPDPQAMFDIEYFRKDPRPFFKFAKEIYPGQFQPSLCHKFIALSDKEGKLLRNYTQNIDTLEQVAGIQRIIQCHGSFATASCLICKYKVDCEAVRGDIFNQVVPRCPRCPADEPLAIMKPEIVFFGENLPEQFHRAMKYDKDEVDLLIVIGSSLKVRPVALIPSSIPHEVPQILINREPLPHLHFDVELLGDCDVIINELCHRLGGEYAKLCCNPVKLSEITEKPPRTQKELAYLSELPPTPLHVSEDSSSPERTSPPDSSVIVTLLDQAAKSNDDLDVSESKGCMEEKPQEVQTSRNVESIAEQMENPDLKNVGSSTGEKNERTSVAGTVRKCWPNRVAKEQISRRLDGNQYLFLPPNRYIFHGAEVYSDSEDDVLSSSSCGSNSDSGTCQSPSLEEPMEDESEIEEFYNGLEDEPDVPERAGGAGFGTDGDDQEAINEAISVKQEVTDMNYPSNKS
Sequence of human Rho Associated Coiled-coil Containing Protein Kinase 1 (ROCK1), ROCK1 (gene 6093) (Q13464 whole entry, looked up): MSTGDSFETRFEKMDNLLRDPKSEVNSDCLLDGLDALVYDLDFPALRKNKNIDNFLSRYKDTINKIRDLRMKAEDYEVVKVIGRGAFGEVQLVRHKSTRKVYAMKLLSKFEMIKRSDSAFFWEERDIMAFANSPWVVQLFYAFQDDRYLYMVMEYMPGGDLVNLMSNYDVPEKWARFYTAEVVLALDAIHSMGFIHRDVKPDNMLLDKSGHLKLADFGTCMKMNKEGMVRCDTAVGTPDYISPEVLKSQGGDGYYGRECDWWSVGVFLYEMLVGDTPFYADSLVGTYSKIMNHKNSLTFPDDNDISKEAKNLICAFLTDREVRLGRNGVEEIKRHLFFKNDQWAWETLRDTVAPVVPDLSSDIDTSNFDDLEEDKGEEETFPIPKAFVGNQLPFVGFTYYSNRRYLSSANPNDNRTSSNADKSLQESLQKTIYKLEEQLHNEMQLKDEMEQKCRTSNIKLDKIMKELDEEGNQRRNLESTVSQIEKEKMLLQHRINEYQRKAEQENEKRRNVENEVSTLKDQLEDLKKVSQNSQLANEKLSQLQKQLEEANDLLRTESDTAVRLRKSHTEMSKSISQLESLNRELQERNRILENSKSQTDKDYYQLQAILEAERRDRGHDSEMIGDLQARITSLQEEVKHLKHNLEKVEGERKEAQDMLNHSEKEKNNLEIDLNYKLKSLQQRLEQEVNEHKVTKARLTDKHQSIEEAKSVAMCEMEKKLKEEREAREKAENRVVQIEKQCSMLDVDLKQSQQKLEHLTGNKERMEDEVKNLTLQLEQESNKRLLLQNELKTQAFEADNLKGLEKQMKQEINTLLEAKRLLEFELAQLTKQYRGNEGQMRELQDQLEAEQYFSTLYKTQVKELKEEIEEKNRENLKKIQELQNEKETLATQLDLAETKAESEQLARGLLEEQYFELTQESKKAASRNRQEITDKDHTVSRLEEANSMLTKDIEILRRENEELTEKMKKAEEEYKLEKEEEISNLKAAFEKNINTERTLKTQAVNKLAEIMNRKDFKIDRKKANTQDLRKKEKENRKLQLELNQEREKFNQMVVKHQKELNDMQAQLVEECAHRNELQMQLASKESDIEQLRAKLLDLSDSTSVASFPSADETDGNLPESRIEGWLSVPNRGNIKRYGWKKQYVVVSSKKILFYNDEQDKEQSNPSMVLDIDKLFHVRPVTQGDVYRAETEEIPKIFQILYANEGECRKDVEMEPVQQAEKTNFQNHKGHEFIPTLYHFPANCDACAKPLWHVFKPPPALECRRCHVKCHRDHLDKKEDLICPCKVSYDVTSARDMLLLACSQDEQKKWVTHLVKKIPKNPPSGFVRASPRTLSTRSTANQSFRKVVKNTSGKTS

The first test concerns the target human Protein Tyrosine Phosphatase Non-receptor Type 6 (PTPN6), PTPN6 (gene 5777) (UniProt P29350). The test is described as follows: NVS_ENZ_hPTPN6: NovaScreen (NVS) Enzymatic Assay for human Protein Tyrosine Phosphatase Non-receptor Type 6 (PTPN6) (AID 2283210). In outline:
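Recombinant human PTPN6 from SF9 cells, enzyme activity followed by fluorescence after mobility-shift separation of substrate and product at 1.33 h. Chemicals first tested at a single 25 uM in duplicate, then confirmed across concentration series; loss of signal relative to DMSO.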
`O=C(O)c1cccc(C(=O)O)c1`: the compound was called inactive.

Regarding `NNC(=O)c1ccncc1`, the call was inactive.

For the compound `COS(C)(=O)=O`, the result was inactive.

`NC(=O)NN=Cc1ccc([N+](=O)[O-])o1`: the AC50 was 10.9 µM (active).

As to `OC[C@H]1O[C@@H]2O[C@H]3[C@H](O)[C@@H](O)[C@@H](O[C@H]4[C@H](O)[C@@H](O)[C@@H](O[C@H]5[C@H](O)[C@@H](O)[C@@H](O[C@H]6[C@H](O)[C@@H](O)[C@@H](O[C@H]7[C@H](O)[C@@H](O)[C@@H](O[C@H]1[C@H](O)[C@H]2O)O[C@@H]7CO)O[C@@H]6CO)O[C@@H]5CO)O[C@@H]4CO)O[C@@H]3CO`, the compound was called inactive.

For the compound `CNC(C)=O`, the outcome was inactive.

With `O=C(O)[C@H](O)[C@@H](O)C(=O)O`, the compound was classed as inactive.

In the case of `C=CN1CCCC1=O`, the outcome was inactive.

`CC1(C)C(=O)N(Cl)C(=O)N1Cl`: the compound was classed as inactive.

Regarding `O=S1(=O)CCCO1`, the outcome was inactive.

On to `NC(=O)N1c2ccccc2C=Cc2ccccc21`, for which the compound was classed as inactive.

Consider `c1ccc2ncccc2c1`, for which the compound was called inactive.

Another test deals with human Rho Associated Coiled-coil Containing Protein Kinase 1 (ROCK1), ROCK1 (gene 6093) (UniProt Q13464). The test is described as follows: NVS_ENZ_hROCK1: NovaScreen (NVS) Enzymatic Assay for human Rho Associated Coiled-coil Containing Protein Kinase 1 (ROCK1) (AID 2283214). In outline:
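Compounds first run in duplicate at 25 uM against recombinant human ROCK1, then followed in concentration series. Kinase activity was read 1 h post-dosing by fluorescence with mobility-shift separation, as signal loss relative to DMSO.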
Consider `CCN(CC)C(=S)SSC(=S)N(CC)CC`, for which the result was inactive.

For `CC(=O)c1ccccc1`, the compound was classed as inactive.

Take `CCCc1ccccc1`: the result was inactive.

For another test, the target named is human Protein Tyrosine Phosphatase Receptor Type M (PTPRM), PTPRM (gene 5797) (UniProt P28827). In words: NVS_ENZ_hPTPRM: NovaScreen (NVS) Enzymatic Assay for human Protein Tyrosine Phosphatase Receptor Type M (PTPRM) (AID 2283215). In outline: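 Read-out is fluorescence after electrophoretic separation of substrate and product, taken 1.33 h post-dosing with recombinant enzyme. Compounds screened at 25 uM in duplicate, then concentration series for actives; activity as signal loss relative to DMSO.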
Sequence of human Protein Tyrosine Phosphatase Receptor Type M (PTPRM), PTPRM (gene 5797) (P28827 whole entry, looked up): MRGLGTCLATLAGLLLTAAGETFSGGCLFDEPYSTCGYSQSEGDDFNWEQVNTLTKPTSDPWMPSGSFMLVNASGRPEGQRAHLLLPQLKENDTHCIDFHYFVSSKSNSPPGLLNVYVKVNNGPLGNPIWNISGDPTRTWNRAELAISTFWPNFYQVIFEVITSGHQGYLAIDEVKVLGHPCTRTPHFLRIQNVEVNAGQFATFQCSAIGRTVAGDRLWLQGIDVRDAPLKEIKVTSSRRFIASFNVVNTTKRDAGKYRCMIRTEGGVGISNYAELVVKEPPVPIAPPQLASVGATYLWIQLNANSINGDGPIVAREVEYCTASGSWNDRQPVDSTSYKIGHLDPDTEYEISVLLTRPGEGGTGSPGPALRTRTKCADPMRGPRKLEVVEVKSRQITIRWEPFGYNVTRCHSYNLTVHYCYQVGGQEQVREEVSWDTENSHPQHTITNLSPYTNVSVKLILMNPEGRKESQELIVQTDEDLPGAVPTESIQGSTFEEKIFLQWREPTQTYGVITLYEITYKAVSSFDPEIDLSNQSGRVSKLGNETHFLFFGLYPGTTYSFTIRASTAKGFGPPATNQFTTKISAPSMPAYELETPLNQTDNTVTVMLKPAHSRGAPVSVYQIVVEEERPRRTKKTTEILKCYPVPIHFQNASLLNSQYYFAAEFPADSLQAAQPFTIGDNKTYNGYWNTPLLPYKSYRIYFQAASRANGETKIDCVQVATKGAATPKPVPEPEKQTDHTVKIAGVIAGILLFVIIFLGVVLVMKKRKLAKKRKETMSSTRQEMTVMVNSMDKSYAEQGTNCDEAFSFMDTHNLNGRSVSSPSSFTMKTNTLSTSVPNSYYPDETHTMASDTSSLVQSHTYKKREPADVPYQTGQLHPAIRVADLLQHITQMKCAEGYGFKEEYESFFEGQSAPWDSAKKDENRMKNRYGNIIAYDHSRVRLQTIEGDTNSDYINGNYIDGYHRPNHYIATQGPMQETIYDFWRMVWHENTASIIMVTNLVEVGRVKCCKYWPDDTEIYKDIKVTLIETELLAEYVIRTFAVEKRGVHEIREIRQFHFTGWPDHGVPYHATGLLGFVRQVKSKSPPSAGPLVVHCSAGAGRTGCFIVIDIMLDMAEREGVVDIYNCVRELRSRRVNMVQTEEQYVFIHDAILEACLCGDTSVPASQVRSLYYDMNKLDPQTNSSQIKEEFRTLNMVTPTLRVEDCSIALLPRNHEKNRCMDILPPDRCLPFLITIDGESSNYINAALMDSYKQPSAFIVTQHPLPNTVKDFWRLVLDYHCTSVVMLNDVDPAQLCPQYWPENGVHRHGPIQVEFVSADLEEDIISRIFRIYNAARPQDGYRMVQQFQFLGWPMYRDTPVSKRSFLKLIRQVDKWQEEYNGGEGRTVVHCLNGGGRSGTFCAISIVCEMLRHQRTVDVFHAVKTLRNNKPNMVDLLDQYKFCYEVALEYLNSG
For `CCOc1ccc2[nH]cc(C(=O)NCc3ccccc3)c(=O)c2n1`, the result was inactive.

On to `NC(=O)N1c2ccccc2C=Cc2ccccc21`, for which the outcome was inactive.

Regarding `c1ccc2ncccc2c1`, the result was inactive.

Another test has as its target human Sirtuin 1 (SIRT1), SIRT1 (gene 23411) (UniProt Q96EB6). In words: NVS_ENZ_hSIRT1: NovaScreen (NVS) Enzymatic Assay for human Sirtuin 1 (SIRT1) (AID 2283219). In outline: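 Cell-free recombinant SIRT1 with a fluorescent substrate; substrate and product separated by electrophoretic mobility shift and read by fluorescence intensity, 1 h after dosing. Primary screen at 25 uM in duplicate; hits re-run in concentration-response up to 50 uM, relative to DMSO.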
Take `COCc1nnc(-c2ccc[n+]([O-])c2)n1-c1c(Cl)c(Cl)cc2[nH]c(=O)c(=O)[nH]c12`: the outcome was inactive.

For `NNC(=O)c1ccncc1`, the call was inactive.

For the compound `NC(N)=O`, the outcome was inactive.

For the compound `CC(C)c1nnc2ccc(-c3ocnc3-c3cc(F)ccc3F)cn12`, the call was inactive.

Take `CCN(CC)C(=S)SSC(=S)N(CC)CC`: the result was inactive.

As for `CCCCCCOC(=O)CC(CC(=O)OCCCCCC)(OC(=O)CCC)C(=O)OCCCCCC`, the result was inactive.

For `CC(=O)c1ccccc1`, the compound was classed as inactive.

As to `Cn1cc[nH]c1=S`, the outcome was inactive.

These data come from PubChem BioAssay (EPA / NIEHS).
